# According to the supplement of paper PMC10849652:
# The full data set covers some 7,900 targets. This sample favours those with a hit. About 0.6% of all pairs of compound and target were hits. A number with no mark means an inactive call.
# Legend:
# Experiment in all cases: log2 fold change, soluble protein after heating vs DMSO (PISA); higher = thermal stabilisation; K562 cells, 10 uM, 30 min; active = over 0.2 and 3.5 SD of the protein, either way, in both replicates (recomputed)
# [1] = compound: CC[C@@H]1C(=O)N(C)c2cnc(Nc3ccc(C(=O)NC4CCN(C)CC4)cc3OC)nc2N1C1CCCC1
# Procedure, shortened: (§1)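 K562 cells at 2×10^6 cells/mL were exposed to 10 μM compound for 30 min, then aliquots were heated for 3 min across 48°C-58°C, pooled, and extracted in PBS containing 0.5% NP-40 at 4°C. The supernatant after 21,000xg for 90 min was taken as soluble protein and measured by TMTpro 16plex LC-MS/MS with channel sums equalised. Thermal stability is reported relative to control samples, with values from duplicates. Fold changes are given on a log2 scale.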
# volasertib = compound: CC[C@@H]1C(=O)N(C)c2cnc(Nc3ccc(C(=O)N[C@H]4CC[C@H](N5CCN(CC6CC6)CC5)CC4)cc3OC)nc2N1C(C)C [volasertib]
# Procedure, shortened: as §1
# [2] = compound: CC[C@H](C)N1C=C(C2=C(C=C(C=C21)C3=CN=C(C=C3)N4CCNCC4)C(=O)NCC5=C(C=C(NC5=O)C)C)C
# Procedure, shortened: as §1
# epoxomicin = compound: CC[C@H](C)[C@@H](C(=O)N[C@@H]([C@@H](C)O)C(=O)N[C@@H](CC(C)C)C(=O)[C@]1(CO1)C)NC(=O)[C@H]([C@@H](C)CC)N(C)C(=O)C [epoxomicin]
# Procedure, shortened: as §1
# [3] = compound: CCn1c(C(=O)N(C2CC2)C2CC2)cc2c3c(ncn3C)c(Nc3cc(C)n(C)n3)nc21
# Procedure, shortened: as §1
# [4] = compound: CCn1cc(-c2ccnc3[nH]c(-c4cccc(CN(C)C)c4)cc23)c(-c2ccc(NC(=O)N(C)C)cc2)n1
# Procedure, shortened: as §1
# [5] = compound: CN(C)CC(=O)Nc1ccc2[nH]c(=O)c3ccccc3c2c1
# Procedure, shortened: as §1
# rosiglitazone = compound: CN(CCOC1=CC=C(C=C1)C[C@H]2C(=O)NC(=O)S2)C3=CC=CC=N3 (racemic) [rosiglitazone]
# Procedure, shortened: as §1
# [6] = compound: CN1C2=C(C3=C1C(=O)N(N=C3)CC4=CC(=CC=C4)N)SC(=C2)S(=O)C
# Procedure, shortened: as §1
# [7] = compound: CN1CCC(CNc2ccc3ncc(-c4cccc(OC(F)(F)F)c4)n3n2)CC1
# Procedure, shortened: as §1
# Chain of UniProt Q8N165 (Q8N165 whole entry, looked up): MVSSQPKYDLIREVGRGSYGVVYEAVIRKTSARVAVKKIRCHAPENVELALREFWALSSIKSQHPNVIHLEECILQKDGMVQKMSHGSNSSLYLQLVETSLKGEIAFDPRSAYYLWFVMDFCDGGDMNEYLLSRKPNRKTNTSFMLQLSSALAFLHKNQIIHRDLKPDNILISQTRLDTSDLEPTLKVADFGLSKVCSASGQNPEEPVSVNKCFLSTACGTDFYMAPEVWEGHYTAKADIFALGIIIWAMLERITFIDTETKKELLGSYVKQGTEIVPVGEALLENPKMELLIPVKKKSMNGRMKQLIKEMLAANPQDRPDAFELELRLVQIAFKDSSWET
# Chain of UniProt P10644 (P10644 whole entry, looked up): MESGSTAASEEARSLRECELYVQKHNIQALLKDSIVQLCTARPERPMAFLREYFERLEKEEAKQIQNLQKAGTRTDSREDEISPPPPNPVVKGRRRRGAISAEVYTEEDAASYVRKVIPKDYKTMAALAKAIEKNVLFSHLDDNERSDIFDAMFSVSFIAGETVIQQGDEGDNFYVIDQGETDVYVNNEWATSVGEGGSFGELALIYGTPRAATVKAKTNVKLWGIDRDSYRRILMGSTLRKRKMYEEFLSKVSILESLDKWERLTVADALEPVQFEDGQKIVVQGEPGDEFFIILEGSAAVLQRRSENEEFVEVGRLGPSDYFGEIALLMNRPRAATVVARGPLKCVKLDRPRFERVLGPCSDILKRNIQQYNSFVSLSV
# Chain of UniProt P27986 (P27986 whole entry, looked up): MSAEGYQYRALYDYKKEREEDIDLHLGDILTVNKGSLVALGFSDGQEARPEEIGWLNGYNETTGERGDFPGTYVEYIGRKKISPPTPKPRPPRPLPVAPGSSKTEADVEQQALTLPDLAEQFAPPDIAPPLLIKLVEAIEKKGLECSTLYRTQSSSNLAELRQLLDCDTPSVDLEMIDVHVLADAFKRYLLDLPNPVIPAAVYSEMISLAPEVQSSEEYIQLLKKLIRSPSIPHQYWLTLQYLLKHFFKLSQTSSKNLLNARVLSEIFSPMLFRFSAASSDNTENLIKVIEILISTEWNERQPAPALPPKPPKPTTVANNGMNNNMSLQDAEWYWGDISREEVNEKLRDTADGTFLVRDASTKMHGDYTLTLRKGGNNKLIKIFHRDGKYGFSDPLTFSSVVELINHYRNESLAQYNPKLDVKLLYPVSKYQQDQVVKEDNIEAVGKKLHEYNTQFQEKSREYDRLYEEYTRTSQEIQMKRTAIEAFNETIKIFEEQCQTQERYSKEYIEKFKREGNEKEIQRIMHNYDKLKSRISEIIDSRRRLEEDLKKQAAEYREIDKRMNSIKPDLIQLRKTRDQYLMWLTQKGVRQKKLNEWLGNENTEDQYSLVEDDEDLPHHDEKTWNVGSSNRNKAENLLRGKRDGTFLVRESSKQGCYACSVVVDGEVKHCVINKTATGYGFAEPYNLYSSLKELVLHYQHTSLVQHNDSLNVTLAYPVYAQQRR
# Chain of UniProt Q8IV08 (Q8IV08 whole entry, looked up): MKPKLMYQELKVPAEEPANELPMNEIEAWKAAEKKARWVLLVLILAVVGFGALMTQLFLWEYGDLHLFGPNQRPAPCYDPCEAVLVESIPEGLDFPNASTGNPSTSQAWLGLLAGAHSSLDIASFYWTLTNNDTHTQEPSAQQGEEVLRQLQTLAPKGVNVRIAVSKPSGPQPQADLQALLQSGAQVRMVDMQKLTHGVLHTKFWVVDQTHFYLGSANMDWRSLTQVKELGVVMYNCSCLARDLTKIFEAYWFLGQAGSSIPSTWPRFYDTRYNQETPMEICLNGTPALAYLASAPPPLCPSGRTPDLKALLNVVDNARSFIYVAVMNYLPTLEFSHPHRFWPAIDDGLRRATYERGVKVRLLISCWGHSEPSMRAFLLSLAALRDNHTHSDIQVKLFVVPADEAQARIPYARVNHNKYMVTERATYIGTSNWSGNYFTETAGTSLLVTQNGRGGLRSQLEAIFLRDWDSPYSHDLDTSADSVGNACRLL
# Chain of UniProt Q15054 (Q15054 whole entry, looked up): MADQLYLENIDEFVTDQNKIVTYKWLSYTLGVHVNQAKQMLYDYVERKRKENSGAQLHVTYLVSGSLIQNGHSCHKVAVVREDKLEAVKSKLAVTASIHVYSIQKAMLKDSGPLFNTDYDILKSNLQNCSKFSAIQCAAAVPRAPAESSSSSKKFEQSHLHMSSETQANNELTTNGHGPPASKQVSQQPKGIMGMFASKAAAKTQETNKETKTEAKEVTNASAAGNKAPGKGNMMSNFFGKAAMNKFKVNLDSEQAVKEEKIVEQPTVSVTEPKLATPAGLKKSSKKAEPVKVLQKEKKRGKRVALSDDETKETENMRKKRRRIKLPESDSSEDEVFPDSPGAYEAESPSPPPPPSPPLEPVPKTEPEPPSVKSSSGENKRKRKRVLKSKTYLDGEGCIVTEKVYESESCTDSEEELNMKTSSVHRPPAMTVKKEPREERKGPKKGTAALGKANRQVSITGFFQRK
# Chain of UniProt O14974 (O14974 whole entry, looked up): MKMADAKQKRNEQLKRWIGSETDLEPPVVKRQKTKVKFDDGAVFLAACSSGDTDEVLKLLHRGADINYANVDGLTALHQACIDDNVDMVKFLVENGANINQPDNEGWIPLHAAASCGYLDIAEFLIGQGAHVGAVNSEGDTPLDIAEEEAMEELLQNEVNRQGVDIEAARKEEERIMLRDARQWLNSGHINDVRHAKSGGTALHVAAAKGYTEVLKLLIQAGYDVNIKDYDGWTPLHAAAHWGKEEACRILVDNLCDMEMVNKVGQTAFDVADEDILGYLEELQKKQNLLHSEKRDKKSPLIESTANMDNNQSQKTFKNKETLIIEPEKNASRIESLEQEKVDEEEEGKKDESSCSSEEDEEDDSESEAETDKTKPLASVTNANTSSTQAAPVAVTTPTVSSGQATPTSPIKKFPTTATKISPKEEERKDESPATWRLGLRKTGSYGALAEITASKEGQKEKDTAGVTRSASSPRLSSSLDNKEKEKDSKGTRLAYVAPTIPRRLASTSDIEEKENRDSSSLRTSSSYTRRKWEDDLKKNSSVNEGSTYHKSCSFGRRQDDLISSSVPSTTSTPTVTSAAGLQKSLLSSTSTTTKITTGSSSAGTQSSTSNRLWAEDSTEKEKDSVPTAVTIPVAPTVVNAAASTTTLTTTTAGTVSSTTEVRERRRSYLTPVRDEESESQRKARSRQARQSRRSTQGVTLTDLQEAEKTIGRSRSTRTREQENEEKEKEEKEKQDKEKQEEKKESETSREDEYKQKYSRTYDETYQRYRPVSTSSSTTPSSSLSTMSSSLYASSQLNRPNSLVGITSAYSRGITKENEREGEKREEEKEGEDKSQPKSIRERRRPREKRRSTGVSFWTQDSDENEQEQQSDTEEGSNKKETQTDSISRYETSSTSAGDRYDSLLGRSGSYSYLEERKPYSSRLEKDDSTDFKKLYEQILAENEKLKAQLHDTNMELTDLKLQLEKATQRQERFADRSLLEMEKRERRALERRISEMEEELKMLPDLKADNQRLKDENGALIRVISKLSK
# Chain of UniProt P29590 (P29590 whole entry, looked up): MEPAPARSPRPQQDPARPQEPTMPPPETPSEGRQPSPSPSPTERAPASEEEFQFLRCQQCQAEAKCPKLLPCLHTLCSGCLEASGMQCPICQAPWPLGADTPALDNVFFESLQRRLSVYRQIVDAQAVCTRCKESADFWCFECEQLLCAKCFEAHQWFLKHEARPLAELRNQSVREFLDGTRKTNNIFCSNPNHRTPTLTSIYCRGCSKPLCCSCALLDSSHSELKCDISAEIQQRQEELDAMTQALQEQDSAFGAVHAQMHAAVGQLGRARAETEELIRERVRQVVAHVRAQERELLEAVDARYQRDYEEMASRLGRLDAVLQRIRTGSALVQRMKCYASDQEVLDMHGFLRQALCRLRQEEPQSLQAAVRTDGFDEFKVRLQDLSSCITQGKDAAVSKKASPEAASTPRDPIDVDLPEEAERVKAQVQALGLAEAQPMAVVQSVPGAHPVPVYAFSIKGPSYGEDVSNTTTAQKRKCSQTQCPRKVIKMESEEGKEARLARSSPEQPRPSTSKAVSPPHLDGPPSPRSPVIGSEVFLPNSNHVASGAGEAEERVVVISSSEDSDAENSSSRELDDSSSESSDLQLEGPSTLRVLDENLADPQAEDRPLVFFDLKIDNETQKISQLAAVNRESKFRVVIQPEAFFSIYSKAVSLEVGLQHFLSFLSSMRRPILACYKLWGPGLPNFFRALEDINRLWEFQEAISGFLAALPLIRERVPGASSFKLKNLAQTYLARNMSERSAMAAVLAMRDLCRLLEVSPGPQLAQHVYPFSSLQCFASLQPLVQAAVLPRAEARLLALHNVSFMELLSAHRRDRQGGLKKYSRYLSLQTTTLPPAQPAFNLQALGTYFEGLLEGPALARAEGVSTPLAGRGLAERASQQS
# Chain of UniProt P28065 (P28065 whole entry, looked up): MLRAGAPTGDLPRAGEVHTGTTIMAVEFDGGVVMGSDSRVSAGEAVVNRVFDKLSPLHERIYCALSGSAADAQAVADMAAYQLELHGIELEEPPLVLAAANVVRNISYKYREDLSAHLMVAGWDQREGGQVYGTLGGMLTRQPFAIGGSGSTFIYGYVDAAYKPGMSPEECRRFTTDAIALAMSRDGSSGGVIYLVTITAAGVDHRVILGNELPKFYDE
# Chain of UniProt Q14442 (Q14442 whole entry, looked up): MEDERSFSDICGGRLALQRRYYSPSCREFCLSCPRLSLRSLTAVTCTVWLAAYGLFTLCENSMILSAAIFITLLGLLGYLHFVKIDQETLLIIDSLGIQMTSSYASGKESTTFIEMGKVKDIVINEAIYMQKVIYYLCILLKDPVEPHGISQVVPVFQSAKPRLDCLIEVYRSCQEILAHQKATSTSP
# Chain of UniProt Q12974 (Q12974 whole entry, looked up): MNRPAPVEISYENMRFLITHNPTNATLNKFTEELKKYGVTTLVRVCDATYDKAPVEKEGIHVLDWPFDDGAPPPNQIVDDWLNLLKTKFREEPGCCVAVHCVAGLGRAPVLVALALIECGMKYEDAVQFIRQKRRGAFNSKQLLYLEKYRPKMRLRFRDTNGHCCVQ
Target,log2 fold change [1],log2 fold change (volasertib),log2 fold change [2],log2 fold change (epoxomicin),log2 fold change [3],log2 fold change [4],log2 fold change [5],log2 fold change (rosiglitazone),log2 fold change [6],log2 fold change [7]
PML (UniProt P29590),-0.051,-0.136,0.027,-0.021,-0.001,-0.024,-0.049,0.026,0.015,-0.045
PIK3R1 (UniProt P27986),-0.04,-0.142,-0.018,0.036,-0.015,-0.072,-0.002,0.095,-0.064,0.127
PPP2R5C isoform 4 (UniProt Q13362),-0.069,-0.127,0.042,0.19,0.018,-0.099,-0.048,0.052,-0.003,-0.11
PARP1 (UniProt P09874),-0.233,-0.57 (active),0.162,0.1,-0.088,0.302,,0.086,0.027,-0.146
PNPLA4 (UniProt P41247),-0.152,-0.093,-0.039,,-0.083,,-0.004,-0.081,0.126,
PNN (UniProt Q9H307),0.248,-0.039,-0.077,-0.07,-0.052,0.021,,0.003,0.067,-0.042
POLD3 (UniProt Q15054),-0.147,-0.101,0.008,0.126,-0.071,-0.037,0.067,0.513,0.051,-0.118
PTPN23 (UniProt Q9H3S7),-0.163,-0.453 (active),0.019,0.013,-0.024,-0.006,0.073,0.017,0.016,-0.106
PSMB9 (UniProt P28065),0.114,0.008,,0.049,-0.046,0.033,-0.043,-0.057,,0.051
PIK3CD (UniProt O00329),-0.069,-0.036,,-0.076,-0.229,,-0.059,0.288,0,
PIGH (UniProt Q14442),0.06,-0.008,,-0.128,0.022,-0.038,0.013,0.058,0.115,0.051
PHKA1 (UniProt P46020),0.042,-0.367,0.076,-0.039,-0.019,0.143,,-0.038,0.112,-0.045
PPP1R12A (UniProt O14974),-0.136,-0.468 (active),0.066,0.067,-0.028,-0.229,0,0.059,-0.016,-0.536 (active)
PHC3 isoform 7 (UniProt Q8NDX5),0.076,-0.163,0.178,0.254,-0.113,,,0.066,,
PCNX1 (UniProt Q96RV3),0.331,0.132,-0.004,-0.017,,,-0.064,0.028,,
POGZ (UniProt Q7Z3K3),-0.077,-0.293,,0.08,-0.088,-0.192,0.07,,0.006,0.063
PTP4A2 (UniProt Q12974),0.039,0.083,0.077,0.153,0.027,,-0.026,-0.124,-0.003,
PPP2R5B (UniProt Q15173),-0.348,-0.173,0.021,,0.025,0.015,0.128,0.11,-0.05,-0.529 (active)
PARP16 isoform 3 (UniProt Q8N5Y8),0.103,-0.025,0.067,0.029,0.006,-0.252 (active),0.061,0.09,-0.008,0.096
PLD3 (UniProt Q8IV08),-0.369 (active),-0.437 (active),-0.038,0.041,0.052,0.035,0.014,-0.007,-0.027,-0.488 (active)
PHKA2 (UniProt P46019),-0.049,-0.094,-0.174,0.071,-0.047,-0.029,0.01,0.026,-0.002,-0.35 (active)
POLR2M (UniProt Q6EEV4),0.13,0.009,0.002,0.154,0.027,,0.091,0.097,0.105,
POLB (UniProt P06746),-0.127,-0.073,0.077,0.043,-0.078,0.111,,,0.016,-0.156
PRKAR1A (UniProt P10644),0.213,-0.054,-0.068,-0.122,0.071,0.001,0.023,-0.032,0.132,0.705 (active)
PHF5A (UniProt Q7RTV0),0.013,0.065,-0.061,0.051,0.014,0.087,-0.063,-0.062,-0.017,0.017
PDIK1L (UniProt Q8N165),0.123,0.108,-0.056,-0.128,0.123,,-0.028,-0.135,0.02,
